The text below walks through data of PubChem BioAssay.

Assay [1] is described as follows: rapamycin-like changes in RPL19A-GFP expression – cell-based, S. cerevisiae, multiplex flow cytometry, primary screen (AID 1862; in the data active = percent of DMSO control GFP below about 86%;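 also: lower values mimic rapamycin by blocking the RPL19A rise seen in DMSO cells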). Particulars: S. cerevisiae RPL19A-GFP strain, flow cytometry fluorescence, 3 h; at 10 µM; stronger effect = lower value. (A flow cytometer gives signals particle by particle.)
A short description of assay [2]: TOR pathway GLN3 branch reporter MEP2-GFP changes – S. cerevisiae, multiplex flow cytometry, primary screen (AID 1867;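 active = GFP response, as percent of the DMSO control, above the screen-wide mean plus 3 SD, about 139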;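 also: median GFP channel fluorescence of barcode-gated MEP2-GFP cells measured by flow cytometry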). Conditions: S. cerevisiae MEP2-GFP strain, 3 h, at 10 µM, stronger effect = higher value, 100% means same as DMSO wells.
The nature of assay [3]: TOR pathway RTG branch CIT2 reporter changes – S. cerevisiae, GFP fusion, multiplex flow cytometry, primary screen (AID 1870;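 active = percent response above a set limit, the screen-wide mean plus 3 SD, cut at about 130% in these data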;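 also: barcoded CIT2-GFP strain pooled with four other GFP strains with rapamycin as positive control; median GFP fluorescence per well over plate mean of DMSO wells so 100% = DMSO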). Conditions: S. cerevisiae CIT2-GFP expression, 3 h, at 10 µM, stronger effect = higher value.
The nature of assay [4]: TOR pathway LAP4-GFP level changes – S. cerevisiae, multiplex flow cytometry, primary screen (AID 1873;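 active = GFP signal, as percent of the solvent control, above the screen mean plus 3 SD, about 149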). Particulars: S. cerevisiae LAP4-GFP expression, 3 h, at 10 µM, stronger effect = higher value.
Assay [5] is described as follows: yeast AGP1-GFP level changes, GLN3 branch – cell-based, multiplex flow cytometry, S. cerevisiae, primary screen (AID 1887;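 active = GFP signal above the screen-wide mean plus 3 SD, that is over about 124.5% of the solvent control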;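 also: AGP1-GFP fusion strain of S. cerevisiae within a five-strain barcoded multiplex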). Conditions: 3 h, at 10 µM, stronger effect = higher value.
A short description of assay [6]: reduced mouse 2C T cell binding to pMHC/ICAM-1 vesicles – MLPCN validation set, flow cytometry, LFA-1/ICAM-1 modulator project, pilot screen (AID 2523;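 active = response below a set limit, under 55% cells CD8-positive and vesicle-bound, and CD8 cells' 90th-percentile brightness under 279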;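 as to vesicle binding response: mean PE anti-B7-1 fluorescence of CD8+ cells relative to row control; 100% = QL9-loaded vesicles with DMSO vehicle in the same plate row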). Conditions: 2C mouse CD8+ T cells, at 7 µM, stronger effect = lower value; double positive events: measured here: CD8+/vesicle+ event percentage.
For assay [7], the target named is Integrin beta-1 (Homo sapiens) + Integrin alpha-4 (Homo sapiens) (UniProt P13612+P05556). The assay can be described thus: alpha4beta1 integrin LIBS antibody binding reduction – U937 cells, HUTS-21 mAb, flow cytometry, validation set, VLA-4 allosteric modulator project, pilot screen (AID 2674;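 active = inhibition above 50%, about 3 SD of the validation set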;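 also: antibody binding induced by the VLA-4 ligand LDV present at three times its Kd; 0% = LDV ligand with antibody and no compound and 100% = antibody without LDV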). Particulars: HUTS-21 LIBS mAb binding, at 6.7 µM, stronger effect = higher value, binding induced by LDV ligand.

Assay [8] can be described thus: calorie-restriction mimetic ROS inhibitors, yeast – validation compound set, pilot screen (AID 2706;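 active = superoxide response below 65% of plate, a cut near 3 SD across the whole screen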;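 also: yeast exposed to compound for one week at 30 degrees C before staining; 100% = mean of all compound wells on the same plate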). Particulars: S. cerevisiae aging, superoxide DHE fluorescence; at 10 µM, stronger effect = lower value.
The target of assay [9] is Beta-adrenergic receptor kinase 1 (Homo sapiens) (UniProt P25098). The experiment in a line: GRK2 binders displacing RNA aptamer, biochemical, validation, human GRK2, bead flow cytometry (AID 488806;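 active = aptamer binding inhibition above 30%, about 3 SD of noise from non-fluorescent compounds; inactive = inhibition at or below 30%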). Particulars: bead-bound GRK2, FAM-aptamer displacement, at 10 µM, stronger effect = higher value.
Assay [10] deals with AP-2 complex subunit beta (Homo sapiens) (UniProt P63010). The experiment in a line: beta-arrestin/AP2 interaction blockers – biochemical, validation set, GST-AP2 beads, flow cytometry, pilot screen (AID 504541;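 active = inhibition above 54%, about 3 SD of non-fluorescent compounds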;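 also: AP2 carries R879A mutation and is captured from E. coli lysate; bead-bound FITC arrestin peptide fluorescence measuring arrestin peptide binding to AP2; 0% = DMSO wells and 100% = excess unlabeled arrestin peptide control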). Conditions: FITC arrestin peptide, at 10 µM, stronger effect = higher value, AP2 beta2 appendage fragment, R879A mutant.
Assay [11] in a line: cytosolic pH regulators acting via V-ATPase – S. cerevisiae, pHLuorin, HTS validation (AID 504600; in the data active = response above about 15%;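 also: plate controls were DMSO for no effect and reference compound for full effect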). Particulars: V-ATPase proton transport, at 10 µM, stronger effect = higher value.
Assay [12] relates to anti-desmoglein-3 scFv antibody binding to human DSG3. The assay can be described thus: blockers of pathogenic pemphigus antibody–desmoglein-3 binding – biochemical, validation compound set, bead-based, flow cytometry, pilot screen (AID 588368;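 active = binding below the plate cutoff, the plate median minus 3 SD, with a reading above zero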;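 also: signal is the median channel fluorescence of bead-bound GFP antibody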). Conditions: Protein G beads, DSG3-Fc, scFv-GFP binding, at 10 µM, stronger effect = lower value.
A short description of assay [13]: Nile Red efflux blockade in pump-expressing yeast – validation compound set, multiplex, phenotypic, pilot screen (AID 588506;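 active = efflux inhibition above 0.42, the validation set average plus 4 SD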;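 also: Nile Red retained in cells so higher fluorescence means more efflux inhibition; 0 = negative control wells and 1 = enniatin B 25 µM full block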). Conditions: S. cerevisiae pump-expressing triplex, Nile Red efflux flow cytometry; at 10 µM; stronger effect = higher value; the pumps come from Candida albicans.
Assay [14] concerns the target ATP-binding cassette sub-family B member 6 (Homo sapiens) (UniProt Q9NP58). The assay can be described thus: blockers of ABCB6-driven porphyrin uptake – K562-ABCB6 cells, flow cytometry, validation set, pilot screen (AID 588550;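 active = inhibition above the screen-wide mean plus 3 SD, about 51%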;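 also: 0% = DMSO wells and 100% = benzethonium chloride 70 µM positive control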). Conditions: K562-ABCB6 porphyrin accumulation, 1 h, at 10 µM, stronger effect = higher value.
Assay [15] in a line: AML differentiation inducers, ER-HoxA9 marrow cells – cell-based, GFP/MAC1 double positive, flow cytometry, validation set, primary screen (AID 588685).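 Also: compound exposure lasts four days before antibody staining and flow analysis; 0% = DMSO wells and 100% = 5 µM fulvestrant positive control.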 Conditions: stronger effect = higher value, normalized: vehicle 0, fulvestrant 100.

Molecules are shown by their SMILES. Inconclusive results are not listed. Activity calls are given as the source filed them.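 The calls were made as follows, unless noted: active = differentiation response of at least 50%, scaled between solvent and reference control, from cells with both markers; inactive = the rest.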

Chain of ATP-binding cassette sub-family B member 6 (Homo sapiens) (Q9NP58 whole entry, looked up): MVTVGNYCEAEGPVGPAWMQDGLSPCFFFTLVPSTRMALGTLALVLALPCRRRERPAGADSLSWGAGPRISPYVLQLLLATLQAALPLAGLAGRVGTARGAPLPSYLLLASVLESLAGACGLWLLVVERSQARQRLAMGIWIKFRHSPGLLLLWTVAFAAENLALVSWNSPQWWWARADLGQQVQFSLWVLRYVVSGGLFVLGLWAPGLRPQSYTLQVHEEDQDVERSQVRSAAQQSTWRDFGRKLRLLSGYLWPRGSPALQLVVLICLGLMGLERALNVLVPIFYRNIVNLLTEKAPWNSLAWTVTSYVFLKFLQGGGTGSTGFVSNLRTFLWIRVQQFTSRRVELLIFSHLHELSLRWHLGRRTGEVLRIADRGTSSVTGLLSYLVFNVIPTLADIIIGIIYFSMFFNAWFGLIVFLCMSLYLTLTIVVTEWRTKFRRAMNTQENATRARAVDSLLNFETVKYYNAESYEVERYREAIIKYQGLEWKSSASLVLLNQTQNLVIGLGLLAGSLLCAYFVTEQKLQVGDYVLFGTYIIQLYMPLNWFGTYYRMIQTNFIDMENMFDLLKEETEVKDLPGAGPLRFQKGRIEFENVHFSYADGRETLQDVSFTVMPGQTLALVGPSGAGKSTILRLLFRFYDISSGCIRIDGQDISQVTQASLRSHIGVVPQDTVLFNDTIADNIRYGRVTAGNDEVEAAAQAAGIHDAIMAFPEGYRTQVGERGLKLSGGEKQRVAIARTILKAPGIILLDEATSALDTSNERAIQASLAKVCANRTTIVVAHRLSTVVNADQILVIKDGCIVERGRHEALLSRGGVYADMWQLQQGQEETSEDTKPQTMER
Chain of Integrin beta-1 (Homo sapiens) + Integrin alpha-4 (Homo sapiens) (P05556 whole entry, looked up): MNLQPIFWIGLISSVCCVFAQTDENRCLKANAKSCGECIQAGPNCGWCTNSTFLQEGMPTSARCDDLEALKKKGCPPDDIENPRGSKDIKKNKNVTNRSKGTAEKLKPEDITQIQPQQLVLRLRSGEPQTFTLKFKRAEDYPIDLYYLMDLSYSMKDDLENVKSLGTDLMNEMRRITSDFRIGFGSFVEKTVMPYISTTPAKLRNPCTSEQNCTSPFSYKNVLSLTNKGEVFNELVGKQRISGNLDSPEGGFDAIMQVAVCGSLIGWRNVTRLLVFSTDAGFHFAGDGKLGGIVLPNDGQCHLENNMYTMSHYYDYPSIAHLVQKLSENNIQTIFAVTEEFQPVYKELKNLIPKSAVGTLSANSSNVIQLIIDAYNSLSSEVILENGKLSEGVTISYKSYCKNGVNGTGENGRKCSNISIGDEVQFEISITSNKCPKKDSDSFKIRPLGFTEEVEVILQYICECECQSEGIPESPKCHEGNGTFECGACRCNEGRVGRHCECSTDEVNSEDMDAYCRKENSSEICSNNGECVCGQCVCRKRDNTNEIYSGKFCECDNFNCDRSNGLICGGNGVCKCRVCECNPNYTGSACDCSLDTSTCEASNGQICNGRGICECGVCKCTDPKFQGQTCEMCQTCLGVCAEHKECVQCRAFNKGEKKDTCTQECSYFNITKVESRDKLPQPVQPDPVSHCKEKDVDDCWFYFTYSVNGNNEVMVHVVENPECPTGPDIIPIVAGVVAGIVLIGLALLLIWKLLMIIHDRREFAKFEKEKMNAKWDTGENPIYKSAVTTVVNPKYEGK
Chain of Integrin beta-1 (Homo sapiens) + Integrin alpha-4 (Homo sapiens) (P13612 whole entry, looked up): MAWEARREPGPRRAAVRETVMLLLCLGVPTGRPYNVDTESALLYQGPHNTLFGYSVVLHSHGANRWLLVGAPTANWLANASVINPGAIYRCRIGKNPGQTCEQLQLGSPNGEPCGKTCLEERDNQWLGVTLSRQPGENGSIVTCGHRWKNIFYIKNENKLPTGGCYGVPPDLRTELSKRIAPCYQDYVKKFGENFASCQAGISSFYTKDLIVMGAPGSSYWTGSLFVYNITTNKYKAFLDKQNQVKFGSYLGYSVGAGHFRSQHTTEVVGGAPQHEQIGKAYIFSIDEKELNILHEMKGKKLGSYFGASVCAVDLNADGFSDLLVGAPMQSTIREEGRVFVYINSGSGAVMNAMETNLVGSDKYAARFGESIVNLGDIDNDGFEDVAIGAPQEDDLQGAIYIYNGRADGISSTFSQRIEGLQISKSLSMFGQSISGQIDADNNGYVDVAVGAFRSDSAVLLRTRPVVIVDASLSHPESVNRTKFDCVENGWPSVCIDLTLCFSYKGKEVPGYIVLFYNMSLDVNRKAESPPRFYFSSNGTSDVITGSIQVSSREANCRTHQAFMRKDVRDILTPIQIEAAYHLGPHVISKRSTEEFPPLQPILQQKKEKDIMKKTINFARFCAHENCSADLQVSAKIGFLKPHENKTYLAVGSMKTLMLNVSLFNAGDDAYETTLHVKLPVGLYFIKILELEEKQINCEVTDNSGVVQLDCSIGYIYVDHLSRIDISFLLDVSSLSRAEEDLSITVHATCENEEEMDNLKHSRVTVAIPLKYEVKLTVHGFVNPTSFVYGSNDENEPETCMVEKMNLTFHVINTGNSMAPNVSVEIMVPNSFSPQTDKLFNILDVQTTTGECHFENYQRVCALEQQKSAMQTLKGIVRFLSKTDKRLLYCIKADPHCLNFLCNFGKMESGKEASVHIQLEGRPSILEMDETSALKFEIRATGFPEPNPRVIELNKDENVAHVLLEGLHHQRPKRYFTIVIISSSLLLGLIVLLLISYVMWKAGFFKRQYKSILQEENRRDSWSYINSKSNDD
Chain of Beta-adrenergic receptor kinase 1 (Homo sapiens) (P25098 whole entry, looked up): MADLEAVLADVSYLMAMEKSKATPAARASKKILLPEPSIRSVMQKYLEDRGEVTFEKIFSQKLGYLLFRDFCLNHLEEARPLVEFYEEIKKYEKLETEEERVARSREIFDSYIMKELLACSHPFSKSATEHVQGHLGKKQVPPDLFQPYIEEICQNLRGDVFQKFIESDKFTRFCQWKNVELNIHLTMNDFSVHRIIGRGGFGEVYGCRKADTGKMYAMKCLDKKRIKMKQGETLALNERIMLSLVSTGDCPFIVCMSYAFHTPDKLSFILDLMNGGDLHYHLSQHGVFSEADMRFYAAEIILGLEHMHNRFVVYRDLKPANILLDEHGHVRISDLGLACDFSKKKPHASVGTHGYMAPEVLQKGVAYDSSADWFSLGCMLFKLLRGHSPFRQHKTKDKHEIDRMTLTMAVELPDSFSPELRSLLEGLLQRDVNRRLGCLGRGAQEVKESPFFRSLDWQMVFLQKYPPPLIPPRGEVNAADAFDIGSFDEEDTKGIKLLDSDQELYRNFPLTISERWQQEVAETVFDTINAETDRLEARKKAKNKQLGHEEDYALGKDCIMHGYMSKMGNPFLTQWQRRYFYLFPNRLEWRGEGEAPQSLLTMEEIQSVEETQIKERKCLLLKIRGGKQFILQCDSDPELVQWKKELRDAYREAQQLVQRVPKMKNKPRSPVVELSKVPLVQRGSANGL
Chain of AP-2 complex subunit beta (Homo sapiens) (P63010 whole entry, looked up, the tested form may be a part, one chain of several): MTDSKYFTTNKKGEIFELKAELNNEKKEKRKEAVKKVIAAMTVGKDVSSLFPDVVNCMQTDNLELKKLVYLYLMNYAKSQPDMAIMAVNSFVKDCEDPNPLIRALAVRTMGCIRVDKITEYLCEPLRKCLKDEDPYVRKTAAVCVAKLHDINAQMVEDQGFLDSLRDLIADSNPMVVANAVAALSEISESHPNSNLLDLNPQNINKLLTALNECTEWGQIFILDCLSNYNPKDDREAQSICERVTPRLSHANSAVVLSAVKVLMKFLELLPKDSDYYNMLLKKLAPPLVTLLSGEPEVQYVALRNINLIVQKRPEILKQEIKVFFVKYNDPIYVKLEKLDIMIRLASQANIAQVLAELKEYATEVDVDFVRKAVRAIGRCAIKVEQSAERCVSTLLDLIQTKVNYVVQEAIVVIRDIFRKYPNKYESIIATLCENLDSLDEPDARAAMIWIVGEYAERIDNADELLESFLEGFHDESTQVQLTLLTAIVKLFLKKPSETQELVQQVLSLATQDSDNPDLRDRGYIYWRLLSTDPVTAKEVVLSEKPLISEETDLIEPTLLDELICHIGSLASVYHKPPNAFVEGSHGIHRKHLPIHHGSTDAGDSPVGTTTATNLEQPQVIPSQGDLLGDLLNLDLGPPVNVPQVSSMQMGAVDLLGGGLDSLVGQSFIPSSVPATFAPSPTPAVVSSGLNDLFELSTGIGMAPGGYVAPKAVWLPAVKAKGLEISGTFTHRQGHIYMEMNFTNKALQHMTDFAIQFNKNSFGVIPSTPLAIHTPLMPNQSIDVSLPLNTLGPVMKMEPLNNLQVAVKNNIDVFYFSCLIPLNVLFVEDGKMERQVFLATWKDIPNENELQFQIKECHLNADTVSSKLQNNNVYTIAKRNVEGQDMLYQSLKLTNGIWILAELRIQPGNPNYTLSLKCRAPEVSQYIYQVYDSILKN

In the case of `COC(=O)c1ccc(COc2ccc3c(C)c(C)c(=O)oc3c2C)o1`, the percent of DMSO control GFP in [1] was 101% (inactive). Moreover, the GFP response vs DMSO in assay [2] was 97.9% (inactive); in [4], 92.3% (inactive). Further, in assay [3], the percent response of DMSO control is 96.9% (inactive). For the same molecule, in assay [5], the GFP response, % of DMSO is 91.6% (inactive). In assay [6], this molecule yielded a double positive events of 57.7%. Moreover, in assay [6], the vesicle binding response was 157% (inactive). For the same molecule, the figures for the inhibition in [7], in [10] and in assay [14] were 14.7% (inactive), 4.76% (inactive) and 11% (inactive), respectively. Also, the superoxide response (% of plate) in assay [8] is 96.2% (inactive). The aptamer binding inhibition in assay [9] is 3% (inactive). Further, the response in [11] is -2.54% (inactive). In addition, in [12], the binding (% of control) is 102% (inactive). In [13], the efflux inhibition (fraction of control) was 0.06 (inactive). The differentiation response in assay [15] was 9.49% (inactive).

`CCN(CC)CCNc1ccc(CO)c2sc3ccccc3c(=O)c12`: in [1], the percent of DMSO control GFP is 104% (inactive). Besides, the values for the GFP response vs DMSO in assay [2] and in assay [4] were 109% (inactive) and 112% (inactive), respectively. In [3], the percent response of DMSO control was 112% (inactive). Further, in assay [5], the GFP response, % of DMSO is 103% (inactive). In [6], this molecule returned a double positive events of 47.8%. Besides, the vesicle binding response in [6] was 231% (inactive). For the same molecule, the inhibition (usually the change of the read-out against control, counted positive when it falls) in [7] is 21.2% (inactive); in [10], -0.76% (inactive); in assay [14] it was 8% (inactive). Besides, the superoxide response (% of plate) in [8] is 109% (inactive). Moreover, the aptamer binding inhibition in [9] was -5% (inactive). The response in assay [11] is 2.76% (inactive). In addition, the binding (% of control) in assay [12] is 120% (inactive). For the same molecule, the efflux inhibition (fraction of control) in assay [13] is -0.39 (inactive). In assay [15], the differentiation response is -8.27% (inactive).

Take `CC(=O)Oc1ccc(C(=O)O)cc1OC(C)=O`: the percent of DMSO control GFP in assay [1] was 98% (inactive). Further, the GFP response vs DMSO in assay [2] is 104% (inactive); in [4], 99.4% (inactive). For the same molecule, the percent response of DMSO control in assay [3] was 104% (inactive). Further, in assay [5], the GFP response, % of DMSO is 98.4% (inactive). In [6], this molecule had a double positive events of 59.1%. In addition, the vesicle binding response in [6] was 164% (inactive). The inhibition in assay [7] is -3.04% (inactive); in assay [10], -6.29% (inactive); in assay [14], 6% (inactive). For the same molecule, in [8], the superoxide response (% of plate) was 98.2% (inactive). Besides, the aptamer binding inhibition in assay [9] is 4% (inactive). Also, the response in [11] was 0.26% (inactive). In [12], the binding (% of control) is 105% (inactive). In addition, the efflux inhibition (fraction of control) in assay [13] was -0.01 (inactive). Moreover, in [15], the differentiation response is 1.41% (inactive).

Consider `CC(C)NC(=O)C1(c2ccccc2)CCOCC1`, for which, in assay [1], the percent of DMSO control GFP is 100% (inactive). Further, the GFP response vs DMSO was 95.9% (inactive) in [2] and 99.4% (inactive) in assay [4]. In addition, the percent response of DMSO control in assay [3] is 104% (inactive). For the same molecule, the GFP response, % of DMSO in assay [5] is 99.3% (inactive). In [6], the double positive events stood at 62.2%. For the same molecule, in [6], the vesicle binding response was 191% (inactive). The inhibition in [7] is -51.5% (inactive); in [10] it was 3.27% (inactive); in [14], 4% (inactive). Besides, the superoxide response (% of plate) in assay [8] is 99.3% (inactive). Further, the aptamer binding inhibition in assay [9] was 4% (inactive). For the same molecule, in [11], the response was 0.02% (inactive). Besides, the binding (% of control) in assay [12] is 98.2% (inactive). The efflux inhibition (fraction of control) in [13] was -0.01 (inactive). Also, the differentiation response in assay [15] is -0.2% (inactive).

In the case of `COC(=O)C1=C(C)NC(C)=C(C(=O)OC)C1c1ccccc1[N+](=O)[O-]`, the percent of DMSO control GFP in assay [1] was 102% (inactive). The GFP response vs DMSO in assay [2] was 104% (inactive); in assay [4], 108% (inactive). For the same molecule, the percent response of DMSO control in [3] was 102% (inactive). The GFP response, % of DMSO in assay [5] is 94.6% (inactive). The double positive events in assay [6] was determined as 53.9%. Also, in assay [6], the vesicle binding response is 186% (inactive). Besides, the inhibition was 5.36% (inactive) in [7], 34.7% (inactive) in [10] and 12% (inactive) in assay [14]. In assay [8], the superoxide response (% of plate) was 93.7% (inactive). The aptamer binding inhibition in assay [9] was -2% (inactive). The response in assay [11] is -7.73% (inactive). Moreover, in assay [12], the binding (% of control) was 104% (inactive). Further, in assay [13], the efflux inhibition (fraction of control) was -0.39 (inactive). Further, the differentiation response in [15] is -8.27% (inactive).
